Laboratory results published in PubChem BioAssay (NCI).
This is part of a sample that, as a whole, favours compounds with a hit. Of some 83,000 tested, about 20% had one in any assay.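 Testing used 96-well plates and a 48-hour single-concentration exposure. Example: -40 means 40% of the starting cells died.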 Unmarked numbers belong to inactive results. Activity calls are given as the source filed them. Rule for the calls: active = growth percent below 10; inactive = the rest.

Columns and labels:
Assay in all cases: NCI-60 one-dose screen, 48 h (100 = growth as untreated, 0 = no growth, -100 = all killed)
Details in all cases: 10 µM unless noted
SK-MEL-2 melanoma = test system: SK-MEL-2 melanoma
EKVX NSCLC = test system: EKVX NSCLC
SN12C renal = test system: SN12C renal
UO-31 renal = test system: UO-31 renal
TK-10 renal = test system: TK-10 renal
ACHN renal = test system: ACHN renal
CAKI-1 renal = test system: CAKI-1 renal
A498 renal = test system: A498 renal
CCRF-CEM leukemia = test system: CCRF-CEM leukemia
MOLT-4 leukemia = test system: MOLT-4 leukemia

Compound	growth (SK-MEL-2 melanoma)	growth (EKVX NSCLC) [%]	growth (SN12C renal)	growth (UO-31 renal)	growth (TK-10 renal)	growth (ACHN renal)	growth (CAKI-1 renal)	growth (A498 renal)	growth (CCRF-CEM leukemia)	growth (MOLT-4 leukemia)
O=C(OCc1ccc2c(Cl)cc(Cl)c(O)c2n1)n1cncn1	36.6%	26.4	37.2%	15.2%	61.7%	25.3%	13.6%	64.9%	24.2%	18.3%
CCS/C(Nc1ccccc1)=C(\C#N)C(=O)N/N=C/c1ccc(Cl)cc1Cl	28.3%	47.4	34.5%	41.9%	56.7%	38.2%	31.5%	-2.1% (active)	9.86% (active)	18.3%
N#Cc1c(-c2cccs2)cc(-c2cccnc2)[nH]c1=O	113%	105	95.2%	78%	109%	97.2%	96.1%	141%	94.7%	108%
CCOC(=O)/C=C1\S/C(=N\Nc2cc(=O)[nH]c3ccc(Cl)cc23)N(c2ccccc2)C1=O	105%	100	93.1%	75.2%	107%	91.6%	83.3%	115%	3.19% (active)	21%
Cc1nc2ncnc(Cl)c2[nH]1	104%	103	99.7%	88.3%	94.4%	109%	94.7%	97.3%	87.7%	94.7%
O=C1CNC(c2ccccc2)C(c2ccccc2)N1 (stereo not given)	94.7%	102	99.8%	109%	103%	98.5%	81.2%	74.7%	69.9%	104%
COc1cc(NC(C)CCCNC(C)C)c2ncccc2c1OC (stereo not given)	90.8%	105	85.8%	57.7%	105%	104%	88.2%	61.3%	89.3%	98.4%
N=C(N)c1ccc(-c2ccc(-c3ccc(Cl)cc3)s2)nc1	103%	59.1	52.5%	44.6%	103%	-75.9% (active)	-65% (active)	84.5%	-45.8% (active)	-57.8% (active)
CC(C)c1ccc(COCc2cc(CN3CCCC3)c(O)c3ncccc23)cc1	-23.9% (active)	33.4	13.4%	-10.6% (active)	4.79% (active)	6.16% (active)	3.91% (active)	0.55% (active)	1.53% (active)	-5.7% (active)
CCN(CC)CCCN1C(=O)c2c(c(C)c3c(oc4cc(O)ccc43)c2C)C1=O	98%	108	-75% (active)	90.8%	112%	51.5%	-81% (active)	104%	-6.12% (active)	-5.26% (active)
N#CC1=C(N)Oc2c(sc3c(F)cccc23)C1c1ccc(F)cc1 (stereo not given)	-4.03% (active)	47.3	42.4%	41.9%	35.8%	46.6%	29.1%	23.2%	19.8%	18.4%
N#C/C(=C\c1ccc2ccccc2c1)c1cc2ccccc2[nH]1	43.5%	55.3	49.8%	49%	75.6%	50.4%	38.1%	33.7%	18.5%	29%
Cc1cccc2c1NC(=O)C2(c1ccc(O)cc1)c1ccc(O)cc1	89.2%	75.7	11.2%	89.2%	28.8%	78.5%	94.1%	81.5%	71.2%	84.2%
O=C(NNC(=O)c1ccc(-n2cc(-c3ccccc3)nn2)cc1)Nc1ccccc1	110%	108	97.7%	92.2%	109%	101%	91.8%	105%	102%	107%
O=c1c2cc(-c3ccccc3)sc2nc2sc(-c3ccccc3)nn12	107%	97.4	104%	94.2%	84%	117%	102%	61.3%	104%	102%
O=C1/C(=C/c2cccs2)SC(=S)N1CCCN1CCOCC1	101%	94.8	83.3%	82.4%	122%	95.3%	91.5%	72.2%	87.5%	101%
CCCCNc1ccc(C#N)c(OCCN(CC)CC)c1	105%	98.7	105%	84.6%	108%	101%	98.6%	117%	94.8%	88.2%
N#Cc1cccc(-c2c(-c3ccc4ccccc4c3)oc3ccccc3c2=O)c1	59.1%	52.7	68.3%	51.4%	73.1%	55.9%	45.5%	43.4%	27.6%	31%
Cc1noc(C)c1C(=O)OCc1coc2ccccc2c1=O	81.4%	86.9	65.4%	48.7%	71.4%	78.3%	45.3%	104%	24.2%	62.8%
CCCCCC(=O)OCC(=O)O[C@@H]1C[C@]2(C(C)C)O[C@@]1(C)[C@@H]1CC[C@@H](C)[C@H]1[C@@H]2OC(=O)/C=C/c1ccccc1	94%	73.8	19.7%	-80.3% (active)	134%	-24.2% (active)	-4.76% (active)	-88.6% (active)	59.7%	72.1%
CCOC(=O)c1c2c(n3ccc(C)cc13)C(=O)c1ccccc1C2=O	90.2%	91.2	95.8%	60.6%	103%	96.4%	80.1%	83.8%	99.9%	89.9%
O=C(Cc1ccccc1)Nc1nc(O)c(/C=C2\C(=O)C=Cc3ccccc32)s1	110%	95.6	101%	78.2%	150%	101%	85.3%	66.8%	114%	101%
O=C1c2cc(Cl)ccc2S(=O)(=O)c2c(NCCCNCCO)nc3ccccc3c21	23%	33.2	-46% (active)	-94.4% (active)	-79.6% (active)	-99.9% (active)	6.57% (active)	57.3%	-22.2% (active)	-19% (active)
Cc1cc2c(O)c(-c3cccc(Cl)c3)c3sc(=O)oc3c2cc1C	37.8%	93.9	36.7%	54.2%	122%	44.5%	40.5%	9.01% (active)	44.8%	45.8%
CS(=O)(=O)c1cccc(-c2c(-c3cccc(OS(N)(=O)=O)c3)nc3sccn23)c1	117%	95.3	102%	75.5%	108%	99.2%	81.2%	100%	107%	105%
c1cc2[nH]ncc2cc1-c1nc2ccc3[nH]ncc3c2c2c1CCCC2	-48.7% (active)	17.8	20.6%	-0.203% (active)	8.08% (active)	9.47% (active)	9.5% (active)	-1.43% (active)	9.05% (active)	-6.76% (active)
O=C1c2c(c3c4ccc(Br)cc4oc3c3[nH]c4ccccc4c23)C(=O)N1O	20%	66.6	14.5%	13.8%	121%	22.8%	29%	13.1%	11.4%	11.2%
